The panel holds about 83,000 compounds, 20% with a hit somewhere; the sample as a whole holds those more often.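 Method: cells in 96-well plates; compound added at one concentration; 48 h incubation; percent growth measured; values under 10 scored active.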 Values without a mark were called inactive. The source made the active and inactive calls.

Experimental findings from PubChem BioAssay (NCI) are described below.

Among the test systems are NCI-H23 lung; NCI-H226 lung; HOP-62 NSCLC; NCI-H460 lung; HOP-92 NSCLC; NCI-H522 lung; A549/ATCC NSCLC; 786-0 renal; COLO 205 colon; DU-145 prostate; K-562 leukemia; MALME-3M melanoma; MDA-MB-231 breast; RXF 393 renal; SF-268 CNS; SF-295 CNS; SF-539 CNS; UACC-257 melanoma; M14 melanoma; NCI-H322M lung.
Holding throughout (assay): NCI-60 one-dose screen, 48 h (100 = growth as untreated, 0 = no growth, -100 = all killed)
Common to all, as to conditions: 10 µM unless noted

Turning to `N#Cc1c(-c2ccc(F)cc2)nc(N=Nc2c(O)[nH]c3ccccc23)nc1N1CCOCC1`, the growth is 70.3% in the test with NCI-H23 lung; 57.7% in the test on NCI-H226 lung; 72% in the test with HOP-62 NSCLC; 30.9% in the test with NCI-H460 lung; 17.3% in the test with HOP-92 NSCLC; 78.6% with NCI-H522 lung. Moreover, the growth is 23.4% with A549/ATCC NSCLC; 59.4% with 786-0 renal; 77.9% with COLO 205 colon; 69.1% with DU-145 prostate; 91.8% with K-562 leukemia; 63.7% with MALME-3M melanoma. Also, the growth is 66% with MDA-MB-231 breast; 62.8% with RXF 393 renal; 77.3% in the test with SF-268 CNS; 70.2% in the test with SF-295 CNS; 85.5% with SF-539 CNS; 77.8% in the test on UACC-257 melanoma. For the same compound, the growth in the test on M14 melanoma was 72.3%.
As for `COC(=O)c1ccc2c(c1)NC(=O)[C@@H]1CCCN21`, the growth in the test on NCI-H23 lung is 88.6%; in the test with NCI-H226 lung it was 98.5%; in the test on HOP-62 NSCLC, 85.7%; with NCI-H460 lung it was 106%; in the test on HOP-92 NSCLC, 87.5%; in the test on NCI-H522 lung, 70%. Besides, the growth in the test with A549/ATCC NSCLC is 98.2%; in the test with 786-0 renal, 97.8%; in the test with COLO 205 colon, 108%; in the test on DU-145 prostate, 106%; in the test with K-562 leukemia, 96.7%; with MALME-3M melanoma it was 105%. Also, the growth in the test with MDA-MB-231 breast is 97.3%; with RXF 393 renal, 106%; in the test on SF-268 CNS, 94.7%; in the test on SF-295 CNS, 100%; with SF-539 CNS, 93.8%; in the test with UACC-257 melanoma it was 98.3%. For the same compound, the growth in the test with M14 melanoma was 102%.
As to `N#C/C(=C/c1ccc(O)c([N+](=O)[O-])c1)c1nc(-c2ccc([N+](=O)[O-])cc2)cs1`, the growth in the test on NCI-H23 lung was 13.6%; in the test on NCI-H226 lung, 52%; in the test on HOP-62 NSCLC, 86.8%; with NCI-H460 lung, 20.5%; in the test with HOP-92 NSCLC, -8.22% (active); with NCI-H522 lung it was 11.2%. In addition, the growth in the test with A549/ATCC NSCLC is 27.1%; with 786-0 renal, 51.9%; in the test with COLO 205 colon it was 51.2%; in the test with DU-145 prostate it was 60.3%; in the test with K-562 leukemia it was 19.5%; in the test with MALME-3M melanoma, 30.5%. The growth was 39.5% in the test with MDA-MB-231 breast; 77.7% in the test with RXF 393 renal; 50.5% in the test with SF-268 CNS; 29.6% with SF-295 CNS; 47.2% with SF-539 CNS; 20.2% in the test on UACC-257 melanoma. Moreover, the growth with M14 melanoma was 41.5%.
With `CCOC(=O)C(=Cc1c(-c2ccccc2)[nH]c2ccccc12)C(=O)OCC`, the growth was 50.7% with NCI-H23 lung; 60.1% in the test on NCI-H226 lung; 75.9% in the test with HOP-62 NSCLC; 21.5% with NCI-H460 lung; -5.04% (active) in the test with HOP-92 NSCLC; -33.7% (active) with NCI-H522 lung. Further, the growth with A549/ATCC NSCLC is 40.3%; with 786-0 renal, 90.4%; with COLO 205 colon, 58.7%; in the test on DU-145 prostate it was 58.7%; in the test on K-562 leukemia it was -6.49% (active); in the test on MALME-3M melanoma, 95.5%. For the same compound, the growth is 63.3% with MDA-MB-231 breast; 51.9% with RXF 393 renal; 60.7% in the test with SF-268 CNS; -10.2% (active) with SF-295 CNS; 88.1% in the test on SF-539 CNS; 44.3% with UACC-257 melanoma. For the same compound, the growth in the test on M14 melanoma was 47.8%.
As to `O=C1[C@@H](OS(=O)(=O)CC(F)(F)F)[C@H](c2ccc(F)cn2)N1c1cc2c3ccccc3ccc2c2ccccc12`, the growth in the test with NCI-H23 lung was 84.5%; with NCI-H226 lung, 92.3%; with HOP-62 NSCLC it was 88.6%; in the test on NCI-H460 lung, 104%; in the test on HOP-92 NSCLC, 71.4%; in the test with NCI-H522 lung it was 35.7%. The growth in the test with A549/ATCC NSCLC is 82.5%; with 786-0 renal, 71.7%; in the test with COLO 205 colon it was 101%; in the test on DU-145 prostate, 84.5%; in the test on K-562 leukemia, 44.5%; with MALME-3M melanoma, 95%. The growth was 71.2% in the test with MDA-MB-231 breast; 85.9% in the test on RXF 393 renal; 78.9% with SF-268 CNS; 83.3% in the test on SF-295 CNS; 87.1% in the test with SF-539 CNS; 79% in the test with UACC-257 melanoma. In the test with M14 melanoma, the growth was 72.9%.
For the compound `COc1cccc(NC(=O)Nc2ccc(Nc3ncnc4[nH]c(C)c(C)c34)cc2)c1`, the growth was 111% with NCI-H23 lung; 114% in the test with NCI-H322M lung; 103% with HOP-62 NSCLC; 102% in the test on NCI-H460 lung; 104% with HOP-92 NSCLC; 90.8% with NCI-H522 lung. Further, the growth in the test on A549/ATCC NSCLC is 92.7%; in the test on 786-0 renal, 113%; in the test on COLO 205 colon it was 112%; in the test on DU-145 prostate it was 110%; in the test with K-562 leukemia, 94.4%; in the test with MALME-3M melanoma it was 122%. The growth was 108% in the test on MDA-MB-231 breast; 111% in the test with RXF 393 renal; 94% with SF-268 CNS; 95.5% with SF-295 CNS; 69.3% in the test on SF-539 CNS; 98.3% in the test with UACC-257 melanoma. Besides, the growth with M14 melanoma was 106%.
As for `CCCn1c2cc(OCc3cn(-c4ccc(Cl)cc4)nn3)ccc2c2ccnc(C)c21`, the growth in the test with NCI-H23 lung was 78.1%; in the test with NCI-H226 lung, 69.5%; in the test with HOP-62 NSCLC it was 70.1%; in the test with NCI-H460 lung it was 71.1%; in the test on HOP-92 NSCLC, 50.5%; in the test on NCI-H522 lung it was 66.4%. The growth in the test on A549/ATCC NSCLC is 70.8%; in the test with 786-0 renal, 34.8%; with COLO 205 colon it was 44.1%; in the test with DU-145 prostate it was 95.7%; in the test on K-562 leukemia, 34.9%; in the test on MALME-3M melanoma it was 98.7%. Besides, the growth was 64.6% in the test with MDA-MB-231 breast; 73% with RXF 393 renal; 95.1% in the test on SF-268 CNS; 81.6% in the test with SF-295 CNS; 87.3% in the test with SF-539 CNS; 61% in the test with UACC-257 melanoma. Moreover, in the test on M14 melanoma, the growth is 76.4%.
